From PubChem BioAssay AID463173 (ICCB-Longwood Screening Facility, Harvard Medical School, 2010) come the findings set out here.

In all, about 52,000 compounds went through this assay and about 4,300 (8.3%) were called active. This excerpt belongs to a sample that is enriched for actives. A number with no mark means an inactive call. No stated cut-off is given here; in the data, active means survival mostly below about 52% (no sharp cut-off); inactive means mostly above about 56%.

The test system of this experiment is DeltatarO mutant. The experiment in a line: growth inhibition of S. aureus wild type versus tarO mutant, primary screen, teichoic acid synthesis inhibitors, RN4220, OD600 (AID 463173). The following applies: OD600, 18 h, active compounds read low, screened at 18.75 µg/mL (by protocol).
Take `Cc1cc(C)cc(NC(=O)N2CCC(NC(=O)C3CCCCC3)CC2)c1`: the survival was 92%. The figure for `COC(=O)CN1C(=O)CSc2ccc(S(=O)(=O)Nc3cc(C)ccc3C)cc21` is 25% (active).

`CCCCNC(=O)c1ccc2c(=O)n(Cc3ccc(OC)cc3)c(=O)[nH]c2c1`: the survival was 68%. Consider `CCOc1ccc(C(=O)N2CCC(c3ccncc3)CC2)cc1`, for which the survival is 94%.

On to `Cc1cccc(NC(=O)N2CCc3c(sc4c3CCCC4)C2c2ccc(F)cc2)c1` (stereo not drawn), for which the survival is 37% (active). Regarding `O=C(Nc1cc(Cl)ccc1O)c1cc(-c2ccc3c(c2)OCO3)on1`, the survival was 58%. The figure for `CCOc1ccc(CCNC(=O)CCCn2nc(C)c3sc4ccccc4c3c2=O)cc1` is 72%.

Consider `CCc1ccc(-c2nn(CC(=O)NC3CCCC3)c3c2cnc2ccc(F)cc23)cc1`, for which the survival was 105%. The figure for `Cc1ccc(C)c(Cn2c(=O)n(-c3ccccc3)c(=O)c3c4c(sc32)CCCC4)c1` is 120%; for `COc1ccccc1CNC(=O)c1cc(S(=O)(=O)N2CCCCCC2)cn1C` it is 113%. As to `CCOC(=O)N1CC=C2C(C#N)=C(N)C(C#N)(C#N)C(c3ccc(CC)cc3)C2C1` (stereo not drawn), the survival was 88%. For `O=C(Nc1ccc(C(=O)OCc2cc(=O)n3ccsc3n2)cc1)c1cccc(F)c1`, the survival is 102%. With `COc1ccc(CNC(=O)Nc2ccc3c(c2)N(C)C(=O)c2ccccc2S3)cc1`, the survival is 112%. The figure for `COc1ccc(NC(=O)c2cc(C3CC3)nc3c2c(C)nn3-c2ccc(C)cc2)cc1OC` is 144%; for `COc1cccc(NC(=O)Cn2nc(N3CCN(c4ccccc4)CC3)ccc2=O)c1` it is 77%; for `CCOC(=O)c1ccc(NC(=O)Cn2nnc(-c3ccc(C(F)(F)F)cc3)n2)cc1` it is 87%. The figure for `Cc1ccc(CNC(=O)c2cc(=O)c3cc(C)ccc3o2)cc1` is 42% (active). Turning to `COC(=O)CSc1nc2cc3c(cc2cc1C#N)OCO3`, the survival was 97%. The figure for `COc1ccc(NC(=O)C2CCN(S(=O)(=O)c3c(C)noc3/C=C/c3cccs3)CC2)cc1` is 90%; for `CC(C)c1ccccc1NC(=O)CN(c1ccccc1)S(=O)(=O)N(C)C` it is 81%. The figure for `CCCCNC(=O)c1ccc2c(c1)ncn2-c1cc(OC)ccc1OC` is 112%; for `CCC(Nc1ccc(-c2nc(-c3ccccn3)no2)cc1[N+](=O)[O-])c1ccccc1` (stereo not drawn) it is 41% (active). The figure for `CCCOc1ccc(CN(C(=O)c2cc(=O)c3ccc(C)cc3o2)C2CCS(=O)(=O)C2)cc1` (stereo not drawn) is 36% (active). Turning to `COC(=O)c1cc2sc(C)cc2n1CC(=O)Nc1ccc(C)c(C)c1`, the survival is 64%. The figure for `COc1ccc(C2C(=O)N(C3CCCCCC3)CC(=O)N2Cc2ccc(C)cc2)cc1` (stereo not drawn) is 60%. The figure for `O=C(Cn1c2[n+](c3ccccc31)CC(O)CS2)N1CCCCC1` (stereo not drawn) is 72%. With `Cc1cc(C)c2c(CC(=O)N(Cc3ccc(Cl)cc3)Cc3ccco3)coc2c1`, the survival was 57%. In the case of `COC(=O)Nc1ccc(S(=O)(=O)N2CCCCC2)cc1`, the survival is 107%. The figure for `Oc1ccc(Nc2ncnc3ccccc23)cc1` is 77%; for `CCS(=O)(=O)c1cccc(C(=O)Nc2ccc(-c3nc4ccccc4s3)c(O)c2)c1` it is 85%; for `Cc1oc(C(=O)O)cc1CSC(C)C(=O)O` (stereo not drawn) it is 88%. The figure for `COc1ccc(NC(=O)C2CCC(CNS(=O)(=O)c3ccc(Br)s3)CC2)c(OC)c1` (stereo not drawn) is 74%; for `Cc1ccc(-n2nc(C(=O)Nc3cccc(C#N)c3)c3c4ccccc4n(C)c3c2=O)cc1` it is 129%; for `CCc1cccc(C)c1NC(=O)CN(C)S(=O)(=O)c1cccc2nsnc12` it is 89%. As for `CCOc1cc(CNCCSc2nnnn2-c2ccccc2)ccc1OC`, the survival is 60%. With `Cn1c(-c2ccccc2)cnc1NC(=O)c1ccc(F)cc1`, the survival was 81%. The figure for `Cc1ccc(Cl)cc1N1CCN(C(=O)c2cc3c(=O)n(C)c4ccccc4c3s2)CC1` is 56%; for `COc1ccc(-c2cn3c(n2)sc2cc(C(=O)NCCc4ccc(OC)cc4OC)ccc23)cc1` it is 65%. Regarding `Cc1cccc(C)c1NC(=O)CSc1nc2ncccc2o1`, the survival was 79%.

For the compound `CCCOC1(C(F)(F)F)NC(=O)N(c2ccc(Cl)cc2)C1=O` (stereo not drawn), the survival is 66%. For the compound `CCOC(=O)c1cnc2cc(C(F)(F)F)ccc2c1Nc1cc(C)ccc1OC`, the survival was 71%. The figure for `Cc1ccccc1OCC(=O)Nc1ccccc1C(=O)OCc1cc(=O)n2c(C)csc2n1` is 94%. As to `COC(=O)c1ccc(NC(=O)CC2C(=O)N(c3ccccc3)C(=O)N2Cc2ccc(F)cc2)cc1` (stereo not drawn), the survival was 55%. The figure for `O=C(O)c1ccc(NC(=O)c2cn(-c3ccccc3)nc2-c2ccc(Br)cc2)cc1` is 24% (active); for `CCC1=Nc2cc(C(=O)NC3CCCC3)ccc2Sc2ccc(Br)cc21` it is 44% (active).

`O=C1c2[nH]nc(-c3ccccc3O)c2C(c2cccc(OCc3ccccc3)c2)N1CCCO` (stereo not drawn): the survival is 56% (active).

On to `CC(C(=O)NCc1ccco1)N1C(=O)c2ccccc2C1=O` (stereo not drawn), for which the survival was 57%. As to `Cc1cccc(-c2noc(CNC(=O)c3ccccc3Br)n2)c1`, the survival was 72%.

`CCCCCOC(=O)c1ccc(Nc2nc(C(=O)OCC)nc3ccccc23)cc1`: the survival is 60%. In the case of `COc1ccc(CC(=O)N2CC(=O)Nc3ccc(F)cc3C2c2ccccc2)cc1` (stereo not drawn), the survival is 79%. For the compound `Cc1cc(=O)[nH]c2nnc(SCC(=O)Nc3cc(C(F)(F)F)ccc3Cl)n12`, the survival is 116%. The figure for `COc1cccc2c1ncc1c(-c3ccc(C)cc3)nn(-c3cccc([N+](=O)[O-])c3)c12` is 87%; for `Cc1oc(-c2ccccc2F)nc1CSCC(=O)N1CCN(c2ccccc2)CC1` it is 62%; for `CCS(=O)(=O)c1cccc(C(=O)N2CCN(c3nc4c(C)ccc(Cl)c4s3)CC2)c1` it is 78%.

For `O=C(CC1Sc2ccc(C(F)(F)F)cc2NC1=O)Nc1ccc(Cl)c(C(F)(F)F)c1` (stereo not drawn), the survival is 22% (active). For the compound `CCN(CCCNC(=O)c1cc2cc3cc(C)ccc3nc2s1)c1cccc(C)c1`, the survival was 102%. The figure for `CN1C(=O)SC(Nc2ccccc2)C1=O` (stereo not drawn) is 65%; for `CCn1ccc2c(OCC(=O)Nc3ccccc3C)cccc2c1=O` it is 8% (active).
